Activity calls are given as the source filed them.

The target in the experiment is Luciferin 4-monooxygenase (Photinus pyralis) (UniProt P08659). Briefly: firefly luciferase enzyme inhibitors, primary screen, biochemical, luminescence, purified enzyme, 2006 set (AID 1141).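 Further: cell-free assay with purified firefly luciferase at 100 ng per well in PBS; test concentration not given here.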 To be noted: SteadyGlo luminescence, 30 min, higher = more signal, called active from +8 up or from −8 down.
Sequence of Luciferin 4-monooxygenase (Photinus pyralis) (P08659 whole entry, looked up): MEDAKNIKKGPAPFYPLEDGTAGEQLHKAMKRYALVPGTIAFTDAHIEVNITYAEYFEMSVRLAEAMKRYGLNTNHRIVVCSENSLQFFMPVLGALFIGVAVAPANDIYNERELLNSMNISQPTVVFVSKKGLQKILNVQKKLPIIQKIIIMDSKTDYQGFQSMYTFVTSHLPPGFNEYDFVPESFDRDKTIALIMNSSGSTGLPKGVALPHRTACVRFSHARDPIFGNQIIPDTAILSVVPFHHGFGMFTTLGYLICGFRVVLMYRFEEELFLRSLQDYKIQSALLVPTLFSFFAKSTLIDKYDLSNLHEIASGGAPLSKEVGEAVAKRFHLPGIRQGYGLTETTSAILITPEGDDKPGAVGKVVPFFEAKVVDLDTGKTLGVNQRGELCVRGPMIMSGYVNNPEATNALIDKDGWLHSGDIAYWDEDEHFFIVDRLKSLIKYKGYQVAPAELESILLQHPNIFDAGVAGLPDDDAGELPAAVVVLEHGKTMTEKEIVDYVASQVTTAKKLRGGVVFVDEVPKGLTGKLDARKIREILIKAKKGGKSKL
As for `N#Cc1ccc(C(O)C2C=CC3C(=O)N(c4ccccc4)C(=O)C3N2Nc2ccc([N+](=O)[O-])cc2)cc1` (stereo unspecified), the z-score is 0.279 (inactive).

Consider `CN(C)CCCC[C@@H]1NC(=O)[C@@H]2C[C@H](C(=O)NCc3ccc(F)cc3)[C@H](c3ccc(O)cc3)N2C1=O`, for which the z-score is 0.144 (inactive).

For the molecule `CC(=O)c1ccc(C(O)C2C=CC3C(=O)N(C)C(=O)C3N2NC(=O)OC(C)(C)C)cc1` (stereo unspecified), the z-score is -0.068 (inactive).

Regarding `CO[C@H]1O[C@H](CO)[C@@H](OC(=O)Nc2ccc3c(c2)OCO3)[C@@H]2OC(=O)[C@@H](Cc3ccccc3)C/C=C/C[C@H](Cc3ccccc3)C(=O)O[C@@H]12`, the z-score is -1.01 (inactive).

For `O=C1NC(=O)C2C1C=CC(C(O)c1cccc(O)c1)N2Nc1ccc(Cl)cc1Cl` (stereo unspecified), the z-score is -0.259 (inactive).

Regarding `Cc1ccc(S[C@]2(C(=O)NCCCN(C)C)CC(=O)N(Cc3ccccc3Cl)[C@@H]2c2ccc(CO)cc2I)cc1`, the z-score was -0.543 (inactive).

On to `O=c1cccc(-c2ccccc2C(F)(F)F)o1`, for which the z-score is 1.24 (inactive).

Consider `COCCOC(=O)N1C(=O)[C@@]2(c3cc(C#CCC(C(=O)OC)C(=O)OC)ccc31)[C@H](c1ccc(OCCO)cc1)N1[C@H](c3ccccc3)[C@H](c3ccccc3)OC(=O)[C@H]1[C@@H]2C(=O)N1CCCCCCC1`, for which the z-score was -1.62 (inactive).

As to `C[C@H]1NC(=O)C([C@@H](C)OCc2ccccc2)NC(=O)[C@@]23C(=O)N[C@@H](Cc4ccccc4)C2[C@H](C)[C@@]2(C)O[C@H]2C3/C=C/C/C=C\CNC1=O` (stereo partly specified), the z-score was -1.02 (inactive).

Take `COCC(=C=CC[C@@H](O)c1cccc(OCCO)c1)C[C@@H](O)COCc1ccccc1`: the z-score is -2.33 (inactive).

Consider `C=C(CCCC)C(=O)CC[C@H](OC(C)=O)c1ccccc1OCCO`, for which the z-score is -0.722 (inactive).

Consider `CCC[C@@H]1C=C(C(=O)OCC)[C@H](c2ccccc2)N1S(=O)(=O)c1ccc(C)cc1`, for which the z-score was 1.41 (inactive).

On to `COCCOC(=O)N1C(=O)[C@@]2(c3cc(C#CC4(O)CCCCCC4)ccc31)[C@H](C(=O)N1CCc3cc(OC)c(OC)cc3C1)[C@H]1C(=O)O[C@H](c3ccccc3)[C@H](c3ccccc3)N1[C@@H]2c1ccc(O)cc1`, for which the z-score is -0.604 (inactive).

With `Cc1ccc(F)cc1S(=O)(=O)N[C@@H]1CCN(Cc2ccc3c(c2)OCO3)C1`, the z-score was -0.391 (inactive).

As for `COCCOC(=O)N1C(=O)[C@@]2(c3cc(C#CC4(O)CCCCCC4)ccc31)[C@H](c1ccc(OCCO)cc1)N1[C@H](c3ccccc3)[C@H](c3ccccc3)OC(=O)[C@H]1[C@@H]2C(=O)N1CCCCCCC1`, the z-score is -1.34 (inactive).

As for `CC(c1ccccc1)C(O)C1C=CC2C(=O)N(c3ccccc3)C(=O)C2N1Nc1ccc(C#N)cc1` (stereo unspecified), the z-score is -0.424 (inactive).

Turning to `COC(=O)C(CC#Cc1ccc2c(c1)[C@]1(C(=O)N2)[C@H](c2ccc(O)cc2)N2[C@H](c3ccccc3)[C@H](c3ccccc3)OC(=O)[C@H]2[C@@H]1C(=O)N1CCc2cc(OC)c(OC)cc2C1)C(=O)OC`, the z-score is -0.0494 (inactive).

Consider `C[N+](C)(C)CCCCCCNC(=O)[C@H]1C[C@H]2C(=O)NCC(=O)N2[C@H]1c1cccc(OCCO)c1`, for which the z-score was -0.0987 (inactive).

On to `COC(=O)c1c(CC[C@@H](CO)NC(=O)N[C@@H](Cc2ccccc2)Cn2cc(-c3cncn3C)nn2)oc(C(C)=O)c1C(=O)OC`, for which the z-score is 0.879 (inactive).

With `O=C1O[C@@H](c2ccccc2)[C@@H](c2ccccc2)N2[C@@H](c3ccc(O)cc3)[C@]3(C(=O)Nc4ccc(C#CC5=CCCCC5)cc43)[C@@H](C(=O)N3CCCCCCC3)[C@H]12`, the z-score is -3.18 (inactive).

As to `COC(=O)C1=CC(CCCO)=CC(C2CC2)N(Cc2cccc(OC(F)(F)F)c2)C=C1C(=O)OC` (stereo unspecified), the z-score was 0.189 (inactive).

In the case of `COCCOC(=O)N1C(=O)[C@@]2(c3cc(C#CCC(C(=O)OC)C(=O)OC)ccc31)[C@H](C(=O)N1CCCCCCC1)[C@H]1C(=O)O[C@H](c3ccccc3)[C@H](c3ccccc3)N1[C@@H]2c1ccccc1OCCO`, the z-score is -0.694 (inactive).

For `COCCOC(=O)N1C(=O)[C@@]2(c3cc(C#CCCO)ccc31)[C@H](c1ccccc1OCCO)N1[C@H](c3ccccc3)[C@H](c3ccccc3)OC(=O)[C@H]1[C@@H]2C(=O)N1CCc2cc(OC)c(OC)cc2C1`, the z-score is -1.26 (inactive).

As for `COC(=O)[C@@H]1N=C(c2ccc(OCCCO)cc2)O[C@@H]1c1ccccc1CN=[N+]=[N-]`, the z-score is -0.0813 (inactive).

`COC(=O)[C@H](Cc1ccc(O)cc1)N1CC2=CCCC=C[C@@H]2[C@H]1[C@H](O)Cc1ccccc1`: the z-score is -1.63 (inactive).

`C=CC[C@@]1(C(=O)N(C)C)N=C(c2ccc(OCCCO)cc2)O[C@@H]1c1ccccc1`: the z-score was 0.213 (inactive).

These data come from PubChem BioAssay.
